The source made the active and inactive calls.
Experiments:
[1] = biological target: Albumin (Bos taurus) (UniProt P02769); assay: bovine serum albumin binders on microarray, profiling panel, artefact control for SMM control protein annotation, biochemical, small-molecule microarray, Alexa647 label, 635/667 nm fluorescence (AID 1118); settings: BSA-A647 binding, fluorescence 635 nm, higher = more signal;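 note: score merges 667 nm emission intensity and signal-to-noise per printed compound spot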
[2] = small-molecule microarray binders of probe aXIP, primary screen, biochemical, NeuroSMM set, 635/667 nm fluorescence (AID 1119); settings: higher = more signal, called active from +8 up or from −8 down;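 note: probe is the protein aXip251-270 applied at 1 µg/mL to compound-printed slides; binding of probe to printed compounds measured as 667 nm fluorescence plus signal to noise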
[3] = small-molecule binders of probe aNOTCH3, primary screen, biochemical, small-molecule microarray, 635/667 nm fluorescence (AID 1120); settings: higher = more signal;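 note: probe is a biotin-tagged antibody raised against NOTCH3 rather than NOTCH3 protein; score merges spot fluorescence near 667 nm with spot signal to noise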
[4] = small-molecule binders of probe aNOTCH2, primary screen, biochemical, small-molecule microarray, 635/667 nm fluorescence (AID 1121); settings: higher = more signal;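 note: score merges feature fluorescence read at 667 nm with its signal to noise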
[5] = biological target: Carbonic anhydrase 2 (Homo sapiens) (UniProt P00918); assay: CAII small-molecule binders, profiling panel, biochemical, small-molecule microarray, Alexa647-labelled CAII (AID 1122); settings: CAII-A647 binding fluorescence, higher = more signal
[6] = COS7 lysate on small-molecule microarray, probe aHis, 635 nm (AID 1123); settings: COS7 cell lysate, fluorescence, higher = more signal;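 note: z-score combines 667nm fluorescence intensity with signal-to-noise per printed compound spot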
[7] = compound binding in COS7 lysate, probe aLAP1, primary screen, cell lysate, small-molecule microarray (AID 1124); settings: probe aLAP1, fluorescence, higher = more signal;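 note: lysate comes from COS7 cells expressing LAP1 and is applied at 0.3 µg/mL; score merges spot fluorescence near 667 nm with signal-to-noise over triplicate slides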
[8] = tested on: Sam68 (KHDRBS1); assay: Sam68 small-molecule binders, primary screen, biochemical, small-molecule microarray, 635 nm fluorescence (AID 1125); settings: small-molecule microarray binding, higher = more signal;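 note: score merges 667 nm channel intensity with signal to noise over triplicate slides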
[9] = tested on: Chordin-like protein 2 (CHRDL2); assay: CHRDL2 small-molecule binders, primary screen, biochemical, small-molecule microarray, 635 nm fluorescence (AID 1126); settings: small-molecule microarray binding, fluorescence 635 nm; higher = more signal;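 note: printed compound slides probed with Chrdl2 protein at 4 µg/mL for 1 h at 4 C; score merges 667 nm emission intensity with signal to noise over three replicate slides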
[10] = biological target: Concanavalin-A (Canavalia ensiformis) (UniProt P02866); assay: ConA small-molecule binders, primary screen, artefact control for SMM control protein annotation, biochemical, small-molecule microarray, Alexa647 label, 635 nm (AID 1127); settings: ConA-A647 binding fluorescence, higher = more signal;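 note: z combines 667 nm emission intensity with signal-to-noise across three replicate slides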
Sequence of Concanavalin-A (Canavalia ensiformis) (P02866 whole entry, looked up): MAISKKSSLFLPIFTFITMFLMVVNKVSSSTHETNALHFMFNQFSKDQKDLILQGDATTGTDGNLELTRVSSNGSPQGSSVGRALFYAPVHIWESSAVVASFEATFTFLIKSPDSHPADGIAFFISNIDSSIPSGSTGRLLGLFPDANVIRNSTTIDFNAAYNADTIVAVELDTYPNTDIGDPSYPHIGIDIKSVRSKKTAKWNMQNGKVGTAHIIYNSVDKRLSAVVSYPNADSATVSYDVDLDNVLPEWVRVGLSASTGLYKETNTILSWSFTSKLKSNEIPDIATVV

[11] = anti-His antibody binders, primary screen, artefact control for SMM control protein annotation, biochemical, small-molecule microarray, 635 nm fluorescence (AID 1128); settings: anti-His Alexa647 antibody binding, higher = more signal;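 note: score merges feature fluorescence with signal-to-noise for each printed compound spot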
[12] = tested on: Human papillomavirus type 1a E7 protein (residues 1-88); assay: HPV1a E7 small-molecule binders, primary screen, biochemical, small-molecule microarray, residues 1-88, 635 nm (AID 1129); settings: small-molecule microarray binding, fluorescence 635 nm; higher = more signal
[13] = biological target: Focal adhesion kinase 1 (Homo sapiens) (UniProt Q05397); assay: small-molecule microarray binders of FAK, primary screen, biochemical, 635/667 nm fluorescence, BSA, DTT (AID 1130); settings: PTK2 binding, 635 nm fluorescence, higher = more signal;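 note: composite of spot emission at 667 nm and signal to noise over triplicate slides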
Sequence of Focal adhesion kinase 1 (Homo sapiens) (Q05397 whole entry, looked up): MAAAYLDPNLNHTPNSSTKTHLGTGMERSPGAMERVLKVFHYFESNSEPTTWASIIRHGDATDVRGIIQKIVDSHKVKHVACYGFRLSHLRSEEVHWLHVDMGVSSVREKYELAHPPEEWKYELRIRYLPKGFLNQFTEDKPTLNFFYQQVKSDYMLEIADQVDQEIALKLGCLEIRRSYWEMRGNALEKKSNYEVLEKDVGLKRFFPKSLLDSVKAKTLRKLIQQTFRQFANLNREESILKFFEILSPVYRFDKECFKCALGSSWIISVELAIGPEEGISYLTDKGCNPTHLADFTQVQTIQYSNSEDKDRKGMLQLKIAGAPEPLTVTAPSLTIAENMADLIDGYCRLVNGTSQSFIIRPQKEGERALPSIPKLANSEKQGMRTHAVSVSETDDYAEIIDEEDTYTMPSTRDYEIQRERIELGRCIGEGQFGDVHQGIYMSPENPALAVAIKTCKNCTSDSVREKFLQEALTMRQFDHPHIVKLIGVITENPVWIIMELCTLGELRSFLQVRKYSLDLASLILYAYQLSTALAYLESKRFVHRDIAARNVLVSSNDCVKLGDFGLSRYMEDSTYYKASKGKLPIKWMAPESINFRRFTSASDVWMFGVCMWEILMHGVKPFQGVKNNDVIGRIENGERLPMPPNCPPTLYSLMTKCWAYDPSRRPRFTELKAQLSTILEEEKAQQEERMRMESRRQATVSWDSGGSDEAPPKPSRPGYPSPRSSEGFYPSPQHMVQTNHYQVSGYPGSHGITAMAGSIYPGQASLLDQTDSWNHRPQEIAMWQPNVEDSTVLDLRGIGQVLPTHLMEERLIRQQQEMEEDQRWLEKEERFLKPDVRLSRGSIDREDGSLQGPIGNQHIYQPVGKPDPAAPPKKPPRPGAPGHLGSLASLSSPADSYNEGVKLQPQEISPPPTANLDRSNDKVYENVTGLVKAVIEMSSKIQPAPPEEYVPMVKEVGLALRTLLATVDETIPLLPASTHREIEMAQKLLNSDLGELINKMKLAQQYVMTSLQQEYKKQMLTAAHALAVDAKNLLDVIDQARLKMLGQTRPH

[14] = tested on: Fibrinogen (Alexa647-labelled); assay: fibrinogen binders on compound microarrays, profiling panel, artefact control for SMM control-protein annotation, biochemical, small-molecule microarray, 635/667 nm fluorescence (AID 1131); settings: fibrinogen-A647 binding fluorescence, higher = more signal;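 note: z-score merges 667 nm fluorescence with per-spot signal-to-noise over triplicate slides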
[15] = biological target: Follistatin (Homo sapiens) (UniProt P19883); assay: follistatin binders on small-molecule microarrays, primary screen, biochemical, small-molecule microarray, 635/667 nm fluorescence (AID 1132); settings: FST binding, 635 nm fluorescence, higher = more signal
Sequence of Follistatin (Homo sapiens) (P19883 whole entry, looked up): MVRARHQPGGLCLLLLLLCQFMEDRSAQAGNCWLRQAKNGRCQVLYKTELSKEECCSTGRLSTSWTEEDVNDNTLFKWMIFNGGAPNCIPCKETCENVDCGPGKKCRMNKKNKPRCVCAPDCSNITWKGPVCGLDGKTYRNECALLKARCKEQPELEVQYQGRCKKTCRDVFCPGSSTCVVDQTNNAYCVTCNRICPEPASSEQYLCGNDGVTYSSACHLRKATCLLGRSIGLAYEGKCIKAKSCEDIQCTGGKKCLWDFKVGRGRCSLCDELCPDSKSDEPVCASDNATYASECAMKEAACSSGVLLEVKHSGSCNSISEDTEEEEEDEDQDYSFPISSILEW

[16] = biological target: Fibroblast growth factor 2 (Homo sapiens) (UniProt P09038); assay: FGF2 binders on small-molecule microarrays, primary screen, biochemical, small-molecule microarray, 635/667 nm fluorescence (AID 1133); settings: small-molecule microarray binding, FGF2, fluorescence 635/667; higher = more signal
Sequence of Fibroblast growth factor 2 (Homo sapiens) (P09038 whole entry, looked up): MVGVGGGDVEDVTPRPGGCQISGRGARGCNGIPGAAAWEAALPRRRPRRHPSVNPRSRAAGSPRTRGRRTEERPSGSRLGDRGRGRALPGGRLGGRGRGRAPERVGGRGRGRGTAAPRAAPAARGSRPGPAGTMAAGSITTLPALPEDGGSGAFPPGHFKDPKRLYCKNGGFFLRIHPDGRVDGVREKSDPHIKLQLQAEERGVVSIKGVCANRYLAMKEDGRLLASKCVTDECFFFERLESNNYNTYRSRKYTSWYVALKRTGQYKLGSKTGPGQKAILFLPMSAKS

[17] = mitochondrial membrane potential change in A549 cells, profiling panel, cell-based, JC-1 fluorescence, basal, 24 h, 100 nL (AID 1138); settings: higher = more signal;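 note: A549 lung adenocarcinoma cells under basal conditions with no added stimulus; test concentration not given here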
[18] = tested on: Lefty1; assay: Lefty1 binders on small-molecule microarrays, primary screen, biochemical, small-molecule microarray, 635/667 nm fluorescence (AID 1139); settings: small-molecule microarray binding, fluorescence 635/667; higher = more signal
[19] = tested on: wheat germ agglutinin (Triticum aestivum), Alexa647-labelled; assay: wheat germ agglutinin binders on compound microarrays, profiling panel, artefact control for SMM control-protein annotation, biochemical, small-molecule microarray, 635/667 nm fluorescence (AID 1140); settings: WGA-A647 binding, 635 nm fluorescence, higher = more signal;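 note: score merges 667 nm feature emission with signal to noise over triplicate slides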
[20] = biological target: Luciferin 4-monooxygenase (Photinus pyralis) (UniProt P08659); assay: firefly luciferase enzyme inhibitors, primary screen, biochemical, luminescence, purified enzyme, 2006 set (AID 1141); settings: SteadyGlo luminescence, 30 min, higher = more signal, called active from +8 up or from −8 down;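 note: cell-free assay with purified firefly luciferase at 100 ng per well in PBS; test concentration not given here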
Sequence of Luciferin 4-monooxygenase (Photinus pyralis) (P08659 whole entry, looked up): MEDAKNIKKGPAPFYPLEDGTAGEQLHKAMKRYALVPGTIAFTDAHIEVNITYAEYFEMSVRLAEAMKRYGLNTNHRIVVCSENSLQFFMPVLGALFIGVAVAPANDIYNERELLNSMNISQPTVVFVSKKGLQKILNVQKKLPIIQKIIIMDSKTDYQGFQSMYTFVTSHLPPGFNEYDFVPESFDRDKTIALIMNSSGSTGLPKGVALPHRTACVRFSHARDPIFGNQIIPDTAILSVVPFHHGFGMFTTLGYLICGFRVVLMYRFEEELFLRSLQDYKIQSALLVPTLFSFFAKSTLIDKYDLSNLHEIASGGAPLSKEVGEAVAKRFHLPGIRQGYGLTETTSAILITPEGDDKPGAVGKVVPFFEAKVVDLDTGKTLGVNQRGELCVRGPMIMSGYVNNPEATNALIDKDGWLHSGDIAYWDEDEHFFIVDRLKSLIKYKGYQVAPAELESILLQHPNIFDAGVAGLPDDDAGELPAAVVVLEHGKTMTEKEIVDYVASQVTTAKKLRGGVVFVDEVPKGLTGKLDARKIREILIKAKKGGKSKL

Sequence of Albumin (Bos taurus) (P02769 whole entry, looked up): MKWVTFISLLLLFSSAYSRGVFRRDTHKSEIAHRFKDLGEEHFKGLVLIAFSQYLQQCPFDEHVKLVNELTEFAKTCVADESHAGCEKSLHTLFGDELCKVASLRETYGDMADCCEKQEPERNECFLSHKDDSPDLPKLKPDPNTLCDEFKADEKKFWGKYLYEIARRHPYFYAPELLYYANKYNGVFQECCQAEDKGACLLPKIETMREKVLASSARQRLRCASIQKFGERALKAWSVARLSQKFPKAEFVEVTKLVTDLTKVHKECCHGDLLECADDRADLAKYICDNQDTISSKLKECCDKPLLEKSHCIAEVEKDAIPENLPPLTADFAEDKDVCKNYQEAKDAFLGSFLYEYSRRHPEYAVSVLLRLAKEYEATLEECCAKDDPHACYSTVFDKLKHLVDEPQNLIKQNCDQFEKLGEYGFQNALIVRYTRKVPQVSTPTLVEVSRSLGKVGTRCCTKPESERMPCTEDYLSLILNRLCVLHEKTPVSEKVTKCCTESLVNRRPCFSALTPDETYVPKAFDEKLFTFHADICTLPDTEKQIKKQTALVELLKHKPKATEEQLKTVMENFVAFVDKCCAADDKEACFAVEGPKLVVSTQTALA

| Structure (SMILES) | composite z-score [1] | composite Z-score [2] | composite z-score [3] | composite z-score [4] | composite z-score [5] | composite z-score [6] | composite z-score [7] | composite z-score [8] | composite z-score [9] | composite z-score [10] | composite z-score [11] | composite z-score [12] | composite z-score [13] | composite z-score [14] | composite z-score [15] | composite z-score [16] | z-score [17] | composite z-score [18] | composite z-score [19] | z-score [20] |
| --- | --- | --- | --- | --- | --- | --- | --- | --- | --- | --- | --- | --- | --- | --- | --- | --- | --- | --- | --- | --- |
| COc1ccc(C#Cc2ccc3c(c2)[C@]2(C(=O)N3)[C@H](c3ccc(O)cc3)N3[C@H](c4ccccc4)[C@H](c4ccccc4)OC(=O)[C@H]3[C@@H]2C(=O)N2CCc3cc(OC)c(OC)cc3C2)cc1 | 0.719 | 1.39 (inactive) | 0.0196 | -0.12 | 0.459 | 1.33 | 0.326 | 1.31 | 0.356 | 1.12 | 0.645 | 1.19 | 0.174 | 0.933 | 1.15 | 1.36 | -0.577 | 1.12 | 0.384 | -0.798 (inactive) |
| CN(C)CCCCNC(=O)[C@@H]1C[C@@H]2C(=O)N[C@@H](CCCCN)C(=O)N2[C@@H]1c1ccc(O)cc1 | -0.153 | 0.237 (inactive) | -0.0613 | -0.0241 | -0.0397 | 1.7 | 0.0496 | 0.239 | 0.965 | 1.19 | 0.253 | -0.0102 | -0.0748 | 0.223 | 1.34 | 1.68 | -1.38 | 0.896 | 0.857 | -0.0213 (inactive) |
| CCN(CC)c1ccc(N2CC=CC34O[C@@H]5/C=C\CCC(C)OC(=O)C5[C@H]3C(=O)N(CCCCCO)[C@@H]4C2=O)cc1 (stereo not given in full) | -0.295 | -0.4 (inactive) | -0.222 | -0.19 | 0.905 | -1.05 | -0.472 | -2.57 | -1.16 | -2.12 | -0.117 | -0.886 | -0.336 | -0.899 | -0.614 | -0.48 | 0.105 | -0.978 | 0.208 | -0.659 (inactive) |

— PubChem BioAssay
